# Pf growth 96h: P. falciparum growth inhibition at 96 hours | P. falciparum luciferase reporter growth, 96 h | Potency, µM (highest dose often 28.7 µM), inactives show at the top dose activity change, negative = inhibition, actives largely listed as inhibitors | 320,000 tested, 6.9% active; also: potency is read from the fitted curve at half-maximal effect; % is scaled to controls: 0 for no effect and ±100 for the full control effect
#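 Two parasite generations (96 h, 37 C, 5% CO2) of compound exposure in infected erythrocytes (0.05% parasitemia, 2% hematocrit). Luciferase-reporter P. falciparum; decreased luminescence indicates inhibited growth, aimed at apicoplast-acting delayed death.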
# Shiga toxin inh: inhibitors of Shiga toxin in Vero cells. AID 2315. 290,000 tested, 9.2% active. inhibition, % at 38.7 µM. Vero cells, Shiga toxin protein synthesis inhibition reporter; in the data active = inhibition mostly above about 28%, no sharp cut-off; inactive = mostly below about 43%; also: 0% is about no effect
# Pf growth 48h: P. falciparum growth inhibition at 48 hours (one generation); P. falciparum luciferase growth in erythrocytes, 48 h; Potency, µM (titrated, usually from 28.7 µM), for inactives: top-dose activity change, negative = inhibition, most hits filed as inhibitors; 310,000 tested, 5.9% active; also: potency is read from the fitted curve at half-maximal effect; % is scaled to controls: 0 for no effect and ±100 for the full control effect
#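 Read-out is firefly luciferase luminescence from an integrated reporter in P. falciparum, so falling signal marks reduced parasite growth. Infected erythrocytes were at 2% hematocrit and 0.1% parasitemia (final) in Albumax-supplemented RPMI 1640.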
# CHX counter: counter-screen hit for Shiga toxin inhibitors, cycloheximide | cell reporter, cycloheximide protein synthesis inhibition counterscreen | max response, % | 300,000 tested, 12% active; in the data active = max response mostly above about 13%, no sharp cut-off; inactive = mostly below about 14%; also: read at 38.3 µM for the half of the compounds with a filed dose; 0% is about no effect
# * marks the source's active call; other numbers are inactive results; i = inactive; ? = inconclusive; . = no result shown; [ ] = remark or other dose. Compounds with a hit are over-represented: about 21% of the library has one in this group of screens. Unless noted, calls follow the shape of the dose curve; as a rule, active = well fitted inhibition curve with a large enough effect; inconclusive = small, poorly fitted or top-dose-only effect, or another doubt; inactive = no such curve, though single readings can be large or run the other way.
SMILES,Pf growth 96h,Shiga toxin inh,Pf growth 48h,CHX counter
O=C(CSc1nnc(NC(=O)c2ccccc2)s1)NCc1ccco1,186%,41*,97%,40*
CC(C)N(c1ccccc1)c1ccc(NC(=S)NCCN(C)C)cc1,0%,-8,-23%,-7
CCOc1cc(CNc2ccc3c(c2)CCC3)ccc1OC,-57%,66,.,35*
CC(=O)NCc1ccc(C(=O)CN2C(=O)NC3(CCCCC3C)C2=O)s1 (stereo unspecified),-3%,.,?,.
CC1Cc2ccccc2N1C(=O)/C=C/c1cccc(F)c1 (stereo unspecified),293%,87*,251%,45*
COc1ccc(NC(=S)NCc2ccc3c(c2)OCO3)cc1,1.7µM*,25,2%,15
COc1cc(/C=N/Nc2nncc3ccccc23)cc(OC)c1OC,164%,87*,132%,39*
NC(=O)C1=NOC(CNc2ncc(C(F)(F)F)cc2Cl)C1 (stereo unspecified),66%,87*,.,36*
CCN1C(=O)/C(=C2\SC(N3CCOCC3)=NC2=O)c2ccccc21,44%,4,10%,-2
O=C1CC(c2ccco2)CC2=C1C(c1ccc(O)cc1)n1nc(C(F)(F)F)nc1N2 (stereo unspecified),.,4,.,-4
CC1(C)CC(=O)c2cnc(NC(=O)CCc3ccccc3)nc2C1,.,-4,8%,0
O=C(O)c1ccc(/C=C/c2ccc3cccc(O)c3n2)cc1,1%,82*,179%,41*
COc1cc(/C=C/c2noc(-c3ccccc3O)n2)ccc1OC(C)=O,473%,42*,281%,15*
Cc1ccc(NC(=O)c2ccc3c(c2)nnn3C)cc1,93%,35*,107%,13
COc1ccccc1N1CCN(C(=O)c2cn(Cc3ccccc3)nc2-c2cccnc2)CC1,9.3µM*,.,?,.
Oc1ccc(/C=N/N=C(c2ccccc2)c2ccccc2)c(O)c1O,?,27,?,18*
O=C1Oc2ccccc2C(=O)C1C(CC(O)c1ccc(-c2ccc(Br)cc2)cc1)c1ccccc1 (stereo unspecified),-25%,.,-3%,.
COc1cc(/C=N/N(C)S(=O)(=O)c2ccc(C)cc2)cc([N+](=O)[O-])c1O,?,-2,-2%,-1
O=C(Nc1ccc(F)cc1)N1CCN(CCc2ccccc2)CC1,28%,-11,?,-1
COc1ccc(CNC(=O)CCSCc2ccccc2C)cc1,3.3µM*,26,25%,1
Cc1cccc2nc(CSc3ncccc3C(=O)O)cn12,15%,-4,-2%,-3
Cc1cc(C)nc(SCCC(=O)Nc2ccccc2Cl)n1,36%,-4,45%,9
Cc1ccc(-c2nc(CSCC(=O)NCCCN3CCOCC3)c(C)o2)cc1,.,16,37%,25
CCOC(=O)Cn1c(=O)oc2cc(S(=O)(=O)N3CCCC(C(=O)OCC)C3)ccc21 (stereo unspecified),10µM*,-20,.,-1
CN(c1ccccc1)S(=O)(=O)c1cccc(C(=O)OCC(=O)NCCCN2CCCC2=O)c1,?,-13,-11%,7
SMILES,Pf growth 96h,Shiga toxin inh,Pf growth 48h,CHX counter
CC(C)C(NC(=O)/C(=C/c1ccco1)NC(=O)c1ccc(Br)o1)C(=O)O (stereo unspecified),48%,-5,-2%,-1
Cc1ccc(C(=O)NCC(=O)NCC(=O)OCc2ccc(F)cc2)cc1,24%[5.75 µM],20,?,1
Cc1cc(C(=O)OCC(=O)N2CCc3ccccc32)ccc1[N+](=O)[O-],2%,.,13%,.
CC1(C)CC(=O)C=C(NCCc2c[nH]c3ccccc23)C1,1%,0,-3%,9
CC(C)(C)c1ccc(C(=O)NNC(=O)Cc2cccc3ccccc23)cc1,?,43,.,10
CCn1nc(C)c(CNC(=O)CC2C(=O)NCCN2CC(C)(C)C)c1C (stereo unspecified),-4%,-6,-6%,-4
CNc1nnc(-c2cccc(N(C)C)c2)s1,3%,122*,148%,46*
CCCCC(CC)C/C=C1\CC(C(=O)OCC)Oc2ccccc21 (stereo unspecified) (tested in a mixture with another compound),.,i,.,10
O=C(O)c1cccc(-n2cccc2/C=C/[N+](=O)[O-])c1,4%,-8,21%,12
COc1cc(SC#N)ccc1N=Cc1c(C)[nH]n(-c2ccc(Cl)cc2)c1=O,2.1µM*,-11,2.1µM*,0

# Screening data: PubChem BioAssay, National Center for Advancing Translational Sciences (NCATS)
